Active and inactive are the calls of the source.
Assays:
[1] = small molecules captured by biotinylated probe aFSTL3 – biochemical, small-molecule microarray, fluorescence 635/667, stem cell growth factor project, primary screen (AID 1064); settings: higher = more signal;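 note: measures binding of the biotinylated anti-FSTL3 antibody to printed compounds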
[2] = binders from COS7 lysate, DM2A8 probe, primary screen, torsin A project, cell lysate, small-molecule microarray, fluorescence 635/667 (AID 1065); settings: higher = more signal, COS7 lysate expressing mutant human TOR1A
[3] = small molecules captured by biotinylated probe aFGF2 – biochemical, small-molecule microarray, fluorescence 635/667, stem cell growth factor project, primary screen (AID 1067); settings: higher = more signal;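 note: measures binding of biotinylated aFGF2 protein to printed compounds on slides; z-score merges feature fluorescence and signal-to-noise across triplicate slides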
[4] = small molecules captured by biotinylated probe aFGF10 – biochemical, small-molecule microarray, fluorescence 635/667, stem cell growth factor project, primary screen (AID 1071); settings: higher = more signal;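 note: score merges 667 nm spot intensity and signal to noise from triplicate slides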
[5] = molecular target: Neurogenic locus notch homolog protein 2 (Homo sapiens) (UniProt Q04721); assay: small molecules binding Notch2 protein – biochemical, small-molecule microarray, 635 nm fluorescence, stem cell growth factors, primary screen (AID 1073); settings: higher = more signal
[6] = molecular target: Pro-neuregulin-1, membrane-bound isoform (Homo sapiens) (UniProt Q02297); assay: small molecules binding neuregulin-1 protein – biochemical, small-molecule microarray, fluorescence 635/667, psychiatric disease protein project, primary screen (AID 1075); settings: NRG1 binding, 635 nm fluorescence, higher = more signal;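 note: score combines 667 nm spot fluorescence with signal to noise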
[7] = system: Neuregulin-1 EGF-like domain; assay: small molecules binding NRG1 EGF domain – biochemical, small-molecule microarray, 635 nm fluorescence, primary screen (AID 1081); settings: higher = more signal;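 note: binding of the protein to compounds printed on small-molecule microarray slides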
[8] = FRG1 expression reporter modulators in myotubes – cell-based, C2C12 myotubes, firefly/Renilla luciferase, luminescence, FRG1 inhibition for FSHD, primary screen (AID 1084); settings: FRG1 promoter luciferase, higher = more signal, called active from +8 up or from −8 down
[9] = small molecules captured by biotinylated probe aFST – biochemical, small-molecule microarray, fluorescence 635/667, stem cell growth factor project, primary screen (AID 1086); settings: higher = more signal;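 note: score merges 667 nm fluorescence with signal-to-noise of each printed compound spot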
[10] = binders of probe aHhip on microarray, primary screen, stem cell growth factor project, biochemical, small-molecule microarray, fluorescence 635/667 (AID 1087); settings: higher = more signal;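 note: score merges spot fluorescence at 667nm with spot signal to noise ratio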
[11] = system: PRMT1 (protein arginine N-methyltransferase 1); assay: small molecules binding arginine methyltransferase PRMT1 – biochemical, small-molecule microarray, 635 nm fluorescence, primary screen (AID 1088); settings: higher = more signal;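 note: binding of Prmt1 protein to compounds spotted on small-molecule microarray slides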
[12] = growth effects on S. cerevisiae YJM789 – YJM789 clinical isolate, OD600, 24 h, basal, primary screen (AID 1089); settings: higher = more signal, called active from +8 up or from −8 down;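 note: growth of clinical yeast isolate S. cerevisiae YJM 789 seeded 1000 cells per well; test concentration not given here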
[13] = S. pombe growth modifiers, basal conditions – strain 972, OD600, 24 h, no modulator, primary screen (AID 1090);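 note: basal condition with compound alone and no growth modifier present; test concentration not given here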; settings: S. pombe 972 growth, higher = more signal, called active from +8 up or from −8 down
[14] = budding yeast growth modifiers under rapamycin – strain BY4716, OD600, 96 h, primary screen (AID 1091); note: test concentration not given here; settings: S. cerevisiae BY4716 + rapamycin, higher = more signal, called active from +8 up or from −8 down
[15] = molecular target: Torsin-1A-interacting protein 2 (Homo sapiens) (UniProt Q8NFQ8); assay: small molecules binding lysate-expressed LULL1 – cell lysate, human LULL1 lysate, 635/667 nm fluorescence, primary screen (AID 1092); settings: small-molecule microarray, hLULL1 lysate binding, 635 nm fluorescence; higher = more signal;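 note: probe is lysate of COS7 cells overexpressing human LULL1; score merges per-feature 667 nm fluorescence with signal-to-noise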
[16] = optical density change of DRC41 E. coli – strain DRC41, OD650, 24 h, E. coli filamentation project, primary screen (AID 1093);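 note: MC1000 strain lacking acrAB efflux and sulA so SOS filamentation is blocked; test concentration not given here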; settings: E. coli DRC41 growth, higher = more signal, called active from +8 up or from −8 down
[17] = probe aLefty2 binding to arrayed compounds – biochemical, biotinylated probe, 635/667 nm fluorescence, primary screen (AID 1094); settings: small-molecule microarray, higher = more signal;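 note: score merges spot fluorescence near 667 nm with spot signal-to-noise ratio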
[18] = system: Noggin (protein binding on small-molecule microarray); assay: small molecules binding Noggin protein – biochemical, 635/667 nm fluorescence, primary screen (AID 1095); settings: 635 nm fluorescence, higher = more signal;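 note: score merges 667 nm feature fluorescence with signal to noise over triplicate slides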
[19] = molecular target: Neurogenic locus notch homolog protein 3 (Homo sapiens) (UniProt Q9UM47); assay: small molecules binding NOTCH3 protein – biochemical, 635/667 nm fluorescence, primary screen (AID 1096); settings: small-molecule microarray, 635 nm fluorescence, higher = more signal
[20] = probe aEGFR binding to arrayed compounds – biochemical, biotinylated probe, 635/667 nm fluorescence, primary screen (AID 1097); settings: small-molecule microarray, higher = more signal;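 note: probe is a biotinylated anti-EGFR antibody binding compounds printed on slides; score combines fluorescence near 667 nm and signal to noise of each spot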

Chain of Pro-neuregulin-1, membrane-bound isoform (Homo sapiens) (Q02297 whole entry, looked up, the tested form may be a part, canonical isoform): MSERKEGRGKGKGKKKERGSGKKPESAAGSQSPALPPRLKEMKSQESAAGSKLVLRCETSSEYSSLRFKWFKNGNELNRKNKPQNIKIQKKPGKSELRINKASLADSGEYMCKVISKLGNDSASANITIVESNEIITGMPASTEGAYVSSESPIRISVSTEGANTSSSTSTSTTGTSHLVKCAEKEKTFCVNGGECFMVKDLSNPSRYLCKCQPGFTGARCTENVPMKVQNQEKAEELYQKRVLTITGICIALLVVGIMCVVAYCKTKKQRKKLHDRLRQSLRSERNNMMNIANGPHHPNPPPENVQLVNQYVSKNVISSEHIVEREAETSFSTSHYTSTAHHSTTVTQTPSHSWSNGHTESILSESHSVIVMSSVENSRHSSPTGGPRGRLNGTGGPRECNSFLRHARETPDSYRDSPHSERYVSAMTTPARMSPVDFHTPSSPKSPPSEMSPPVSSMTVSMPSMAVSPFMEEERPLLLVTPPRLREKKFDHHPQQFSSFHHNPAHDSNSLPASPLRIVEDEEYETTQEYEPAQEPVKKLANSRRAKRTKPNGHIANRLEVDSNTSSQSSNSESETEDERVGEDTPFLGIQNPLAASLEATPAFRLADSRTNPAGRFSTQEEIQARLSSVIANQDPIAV
Chain of Neurogenic locus notch homolog protein 3 (Homo sapiens) (Q9UM47 whole entry, looked up): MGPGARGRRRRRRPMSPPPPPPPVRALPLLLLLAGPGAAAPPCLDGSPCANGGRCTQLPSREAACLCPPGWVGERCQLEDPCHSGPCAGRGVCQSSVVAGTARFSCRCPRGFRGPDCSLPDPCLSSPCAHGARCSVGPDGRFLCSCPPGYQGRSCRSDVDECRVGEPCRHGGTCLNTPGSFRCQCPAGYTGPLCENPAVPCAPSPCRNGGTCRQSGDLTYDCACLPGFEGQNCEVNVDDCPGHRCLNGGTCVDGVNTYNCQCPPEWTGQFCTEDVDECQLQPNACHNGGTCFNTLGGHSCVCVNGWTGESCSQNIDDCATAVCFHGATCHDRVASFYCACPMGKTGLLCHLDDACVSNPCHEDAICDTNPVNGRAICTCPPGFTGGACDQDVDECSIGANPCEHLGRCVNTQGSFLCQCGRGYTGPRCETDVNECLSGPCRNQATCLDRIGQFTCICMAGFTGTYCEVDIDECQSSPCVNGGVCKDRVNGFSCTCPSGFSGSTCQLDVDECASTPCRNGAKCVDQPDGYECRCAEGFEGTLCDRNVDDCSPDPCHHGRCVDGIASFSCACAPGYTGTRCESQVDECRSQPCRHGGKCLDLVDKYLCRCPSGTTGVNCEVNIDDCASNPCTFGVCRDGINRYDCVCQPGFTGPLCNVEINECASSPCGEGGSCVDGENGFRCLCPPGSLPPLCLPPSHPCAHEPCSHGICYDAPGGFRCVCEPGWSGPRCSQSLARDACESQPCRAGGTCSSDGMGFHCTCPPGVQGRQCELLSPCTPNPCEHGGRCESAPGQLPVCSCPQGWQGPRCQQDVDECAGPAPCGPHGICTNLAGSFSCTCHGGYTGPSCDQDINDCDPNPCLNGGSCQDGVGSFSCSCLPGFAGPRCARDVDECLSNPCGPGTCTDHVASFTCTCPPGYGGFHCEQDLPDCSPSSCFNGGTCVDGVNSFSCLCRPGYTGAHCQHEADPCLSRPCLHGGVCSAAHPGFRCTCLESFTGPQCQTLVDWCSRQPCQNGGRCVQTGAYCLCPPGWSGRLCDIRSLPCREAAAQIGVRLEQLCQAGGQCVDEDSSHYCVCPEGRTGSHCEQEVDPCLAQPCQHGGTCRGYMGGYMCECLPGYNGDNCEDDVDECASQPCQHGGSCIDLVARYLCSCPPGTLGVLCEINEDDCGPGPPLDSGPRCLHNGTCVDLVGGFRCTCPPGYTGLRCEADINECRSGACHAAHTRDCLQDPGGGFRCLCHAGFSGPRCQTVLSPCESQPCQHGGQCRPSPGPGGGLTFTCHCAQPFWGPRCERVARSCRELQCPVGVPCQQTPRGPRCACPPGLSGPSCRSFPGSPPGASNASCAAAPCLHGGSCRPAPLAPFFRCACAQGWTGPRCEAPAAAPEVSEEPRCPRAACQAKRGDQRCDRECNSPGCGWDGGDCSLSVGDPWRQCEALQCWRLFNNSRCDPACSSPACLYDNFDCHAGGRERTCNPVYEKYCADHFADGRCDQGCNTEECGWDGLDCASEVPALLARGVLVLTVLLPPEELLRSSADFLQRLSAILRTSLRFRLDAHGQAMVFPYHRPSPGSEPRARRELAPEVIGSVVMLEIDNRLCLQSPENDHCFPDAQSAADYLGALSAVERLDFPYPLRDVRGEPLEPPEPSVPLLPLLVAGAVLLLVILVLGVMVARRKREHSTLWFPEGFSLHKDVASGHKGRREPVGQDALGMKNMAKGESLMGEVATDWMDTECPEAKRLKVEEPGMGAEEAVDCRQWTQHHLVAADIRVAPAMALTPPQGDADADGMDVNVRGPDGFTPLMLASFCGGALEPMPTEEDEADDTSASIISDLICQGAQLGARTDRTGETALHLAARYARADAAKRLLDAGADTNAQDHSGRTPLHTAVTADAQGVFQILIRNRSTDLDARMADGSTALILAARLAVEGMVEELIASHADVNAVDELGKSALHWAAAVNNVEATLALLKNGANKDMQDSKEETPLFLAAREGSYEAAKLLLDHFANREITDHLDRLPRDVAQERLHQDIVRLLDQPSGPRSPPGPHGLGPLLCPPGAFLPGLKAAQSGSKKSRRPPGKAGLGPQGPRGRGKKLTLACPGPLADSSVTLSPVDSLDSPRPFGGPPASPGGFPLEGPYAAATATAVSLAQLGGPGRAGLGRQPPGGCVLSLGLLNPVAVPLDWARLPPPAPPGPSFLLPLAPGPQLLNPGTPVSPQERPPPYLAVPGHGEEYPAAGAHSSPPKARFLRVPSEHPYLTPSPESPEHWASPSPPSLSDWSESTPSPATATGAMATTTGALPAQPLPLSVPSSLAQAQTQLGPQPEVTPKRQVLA
Chain of Torsin-1A-interacting protein 2 (Homo sapiens) (Q8NFQ8 whole entry, looked up): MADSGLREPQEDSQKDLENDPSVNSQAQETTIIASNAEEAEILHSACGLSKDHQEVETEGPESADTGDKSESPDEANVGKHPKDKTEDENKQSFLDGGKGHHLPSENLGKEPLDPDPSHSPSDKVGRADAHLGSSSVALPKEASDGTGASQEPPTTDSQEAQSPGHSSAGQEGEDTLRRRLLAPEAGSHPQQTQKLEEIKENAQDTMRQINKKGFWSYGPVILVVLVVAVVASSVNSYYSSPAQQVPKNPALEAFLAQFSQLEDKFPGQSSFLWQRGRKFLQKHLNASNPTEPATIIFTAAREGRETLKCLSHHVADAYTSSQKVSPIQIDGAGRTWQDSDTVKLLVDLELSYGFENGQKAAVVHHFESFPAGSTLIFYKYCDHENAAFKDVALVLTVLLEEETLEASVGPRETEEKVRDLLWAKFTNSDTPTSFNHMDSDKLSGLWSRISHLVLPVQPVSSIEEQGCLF

| SMILES | composite z-score [1] | composite z-score [2] | composite z-score [3] | composite z-score [4] | composite z-score [5] | composite z-score [6] | composite z-score [7] | z-score [8] | composite z-score [9] | composite z-score [10] | composite z-score [11] | z-score [12] | z-score [13] | z-score [14] | composite z-score [15] | z-score [16] | composite z-score [17] | composite z-score [18] | composite z-score [19] | composite z-score [20] |
| --- | --- | --- | --- | --- | --- | --- | --- | --- | --- | --- | --- | --- | --- | --- | --- | --- | --- | --- | --- | --- |
| COC(=O)C(CC#Cc1ccc2c(c1)[C@]1(C(=O)N2)[C@H](c2ccc(OCCO)cc2)N2[C@H](c3ccccc3)[C@H](c3ccccc3)OC(=O)[C@H]2[C@@H]1C(=O)NC[C@H](O)c1ccccc1)C(=O)OC | 0.194 | 0.855 | -0.0011 | 1.12 | 0.694 | 1.29 | 1.26 | 1.03 (inactive) | -0.0592 | 0.0274 | 1.54 | 2.37 (inactive) | 0.31 (inactive) | 7.43 (inactive) | 2.41 | 1.89 (inactive) | -0.141 | 0.617 | 0.908 | -0.0856 |
| C=CCOC(=O)[C@@H]1[C@H]2C(=O)O[C@H](c3ccccc3)[C@H](c3ccccc3)N2[C@H](c2ccc(OCCOC(=O)[C@@H]3C[C@@H]4C(=O)N[C@@H](Cc5ccccc5)C(=O)N4[C@@H]3c3cccc(OCCO)c3)cc2)[C@@]12C(=O)Nc1ccc(I)cc12 | 0.224 | 0.63 | -0.0566 | 0.764 | 1.03 | 1.03 | 1.06 | 1.06 (inactive) | 0.043 | -0.0196 | 1.53 | 1.39 (inactive) | 2.04 (inactive) | 4.55 (inactive) | 1.83 | 0.0087 (inactive) | -0.0286 | 1.5 | 0.974 | 0.0042 |
| O=C1N(CCS(=O)(=O)c2ccccc2)Cc2ccccc2[C@H]2OC(c3ccc(OCCCO)cc3)=N[C@@]12CCS(=O)(=O)c1ccccc1 | 1.11 | 0.994 | 0.145 | 0.784 | 1.37 | 1.62 | 1.36 | -2.53 (inactive) | 0.593 | -0.189 | 1.57 | 1.91 (inactive) | 1.62 (inactive) | 8.55 (active) | 3.01 | -0.409 (inactive) | 0.417 | 0.894 | 1.06 | 0.162 |
| O=C1OCC=C[C@H]2OC34C=CCN(c5ccc6ccccc6c5)C(=O)[C@H]3N(CCCO)C(=O)[C@@H]4[C@@H]12 (stereo not given in full) | 0.714 | -2.17 | -0.102 | -0.657 | -0.894 | -0.0772 | 1.59 | 0.389 (inactive) | -0.234 | 0.0515 | -0.3 | 0.0281 (inactive) | -0.318 (inactive) | 0.0596 (inactive) | -0.309 | 0.993 (inactive) | 0.0061 | 0.0654 | 0.0404 | -0.186 |
| NC(=O)NCC#Cc1ccc2c(c1)[C@]1(C(=O)N2)[C@H](C(=O)NC[C@H](O)c2ccccc2)[C@H]2C(=O)O[C@H](c3ccccc3)[C@H](c3ccccc3)N2[C@@H]1c1ccc(O)cc1 | -0.261 | 0.362 | 0.337 | 0.896 | 0.857 | 1.38 | 0.983 | 1.11 (inactive) | 0.077 | 0.356 | 1.39 | 1.94 (inactive) | 1.06 (inactive) | 3.72 (inactive) | 2.9 | -0.412 (inactive) | 0.138 | 1.27 | 1.13 | 0.151 |
| COC(=O)c1ccc(C23CC2(C(NP(=O)(c2ccccc2)c2ccccc2)c2ccccc2)C3)cc1 (stereo not given) | 0.741 | 0.275 | -0.0009 | 0.0592 | 1.73 | 2.26 | 1.17 | -4.52 (inactive) | 1.73 | 0.0596 | 0.214 | -2.72 (inactive) | -1.76 (inactive) | -0.789 (inactive) | 3.18 | 0.259 (inactive) | 0.888 | 0.13 | 1.07 | 0.0632 |
| COc1ccc([Si](C)(C)[C@@H]2[C@@H](CC(=O)N3CCC[C@H]3CO)O[C@]3(C(=O)N(C)c4c(Br)cc(C)cc43)[C@H]2C)cc1 | -0.438 | 0.264 | -0.105 | 0.113 | 1.04 | 0.776 | 0.9 | -1.53 (inactive) | 0.219 | -0.0427 | 1.32 | -1.69 (inactive) | -0.328 (inactive) | -0.827 (inactive) | 2.52 | -0.861 (inactive) | -0.0657 | 0.804 | 0.93 | -0.0831 |
| COc1ccc(CCNC(=O)[C@@]2(c3ccc([N+](=O)[O-])cc3)CC(=O)N(CC34CC5CC(CC(C5)C3)C4)[C@@H]2c2ccc(CO)cc2)cc1 | 0.281 | 0.441 | -0.0039 | 0.268 | 1.14 | 1.22 | 1.15 | -0.0918 (inactive) | 0.298 | 0.0848 | 1.37 | 0.719 (inactive) | -0.063 (inactive) | 6.65 (inactive) | 2.11 | -0.108 (inactive) | 0.257 | 0.71 | 1.16 | 0.544 |
| Cc1ccc(F)cc1S(=O)(=O)N[C@@H]1CCN(Cc2ccc(-c3ccccc3)cc2)C1 | 0.111 | 0.504 | -0.0894 | 1.04 | 0.332 | 0.0558 | 1.07 | -1.72 (inactive) | 0.204 | 0.107 | 0.126 | -26.5 (active) | -21.3 (active) | -4.06 (inactive) | 0.12 | -19.9 (active) | 0.144 | 0.713 | 0.481 | -0.0565 |
| O=C(CS)NCCCCCCNC(=O)[C@H]1C[C@H]2C(=O)N3CCC[C@H]3C(=O)N2[C@H]1c1cccc(OCCO)c1 | 0.255 | 0.7 | -0.0802 | 0.635 | 0.698 | 1.23 | 1.4 | 0.865 (inactive) | 0.189 | 0.235 | 1.5 | -0.319 (inactive) | -0.26 (inactive) | 0.0927 (inactive) | 3.05 | -0.983 (inactive) | 0.105 | 0.858 | 1.1 | 0.0219 |

— PubChem BioAssay
